Source: PubChem BioAssay (NCATS)
Records with an inconclusive call do not appear. Where a call stands in place of a potency, no number is given. Active and inactive are the calls of the source. Calls follow the shape of the dose curve; as a rule, active = well fitted curve in the direction sought with a large enough effect; inconclusive = small, poorly fitted or top-dose-only effect, or another doubt; inactive = no such curve, though single readings can be large; an effect the other way counts as inactive or inconclusive.

These compounds were tested against Tyrosine-protein phosphatase non-receptor type substrate 1 (Homo sapiens) + Leukocyte surface antigen CD47 (Homo sapiens) (UniProt P78324+Q08722) (assay: CD47-SIRPalpha protein protein interaction - Alpha assay qHTS validation (AID 1347059;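 also: bead proximity luminescence from CD47 binding SIRPalpha after compound preincubation with SIRPalpha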)). Conditions: AlphaScreen CD47-His/biotin-SIRPalpha binding, LOPAC; series mostly up to 38.3 µM.
Chain of Tyrosine-protein phosphatase non-receptor type substrate 1 (Homo sapiens) + Leukocyte surface antigen CD47 (Homo sapiens) (P78324 whole entry, looked up, the tested form may be a part): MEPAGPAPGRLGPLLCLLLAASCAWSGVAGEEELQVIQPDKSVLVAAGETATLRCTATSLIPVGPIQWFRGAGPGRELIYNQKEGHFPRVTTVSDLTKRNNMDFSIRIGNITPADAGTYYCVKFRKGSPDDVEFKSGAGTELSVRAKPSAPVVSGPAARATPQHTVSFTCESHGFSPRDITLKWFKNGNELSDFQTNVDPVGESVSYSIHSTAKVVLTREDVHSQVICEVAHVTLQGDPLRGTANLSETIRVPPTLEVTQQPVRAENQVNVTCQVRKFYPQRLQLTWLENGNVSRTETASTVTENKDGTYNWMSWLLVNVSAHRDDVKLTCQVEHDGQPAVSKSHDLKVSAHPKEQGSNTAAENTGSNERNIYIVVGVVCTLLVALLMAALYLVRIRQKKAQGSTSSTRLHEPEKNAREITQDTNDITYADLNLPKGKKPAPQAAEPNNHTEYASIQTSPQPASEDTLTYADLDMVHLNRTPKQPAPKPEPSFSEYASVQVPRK
Chain of Tyrosine-protein phosphatase non-receptor type substrate 1 (Homo sapiens) + Leukocyte surface antigen CD47 (Homo sapiens) (Q08722 whole entry, looked up, the tested form may be a part): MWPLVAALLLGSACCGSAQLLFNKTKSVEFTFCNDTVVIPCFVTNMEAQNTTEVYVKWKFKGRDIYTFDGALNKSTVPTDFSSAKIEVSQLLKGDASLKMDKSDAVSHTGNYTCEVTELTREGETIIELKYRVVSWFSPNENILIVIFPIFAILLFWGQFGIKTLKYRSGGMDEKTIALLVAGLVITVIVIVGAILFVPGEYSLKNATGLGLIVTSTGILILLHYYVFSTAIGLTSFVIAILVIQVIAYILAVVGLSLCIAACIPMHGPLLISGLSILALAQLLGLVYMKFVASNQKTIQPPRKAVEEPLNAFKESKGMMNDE
Outline: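 AlphaScreen signal between CD47-His (12.5 nM) and biotin-SIRPalpha (25 nM) soluble extracellular domains, bead-captured via Ni-NTA and streptavidin. Compounds, in 7-point titrations, met SIRPalpha 30 min before CD47; PBS pH 7.4 with 0.05% IGEPAL.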

Question: How did the Potency turn out when `C=C1C[C@@]23CC[C@H]4[C@@](C)(CCC[C@@]4(C)C(=O)O)[C@@H]2CC[C@]1(O)C3` was run?
Answer: inactive

Question: `CCCn1c(=O)c2[nH]c(C3CCCC3)nc2n(CCC)c1=O` was tested. Which Potency did it give?
Answer: inactive

Question: With `O=C1NC(=O)c2cc(Nc3ccccc3)c(Nc3ccccc3)cc21` as the compound, how does the Potency read?
Answer: inactive

Question: With `NC(=O)CNCCC(c1ccccc1)c1ccccc1` as the compound, how does the Potency read?
Answer: inactive

Question: How did the Potency turn out when `CC#CCOC(=O)c1c(C)nc2sc3c(c2c1N)CCC(O)C3` (configuration not stated) was run?
Answer: inactive

Question: `Nc1ccc2c3c(cccc13)C(=O)NC2=O` was tested. Which Potency did it give?
Answer: inactive

Question: With `O=C(N[C@@H](Cc1ccccc1)C(=O)CCl)OCc1ccccc1` as the compound, how does the Potency read?
Answer: inactive

Question: How did the Potency turn out when `CCCn1c(=O)c2[nH]c(-c3ccc(S(=O)(=O)O)cc3)nc2n(CCC)c1=O` was run?
Answer: inactive

Question: `O=C(O)Cc1c[nH]c2ccc(O)cc12` was tested. Which Potency did it give?
Answer: inactive

Question: For `Clc1nccc2c1ccc1ccccc12`, which Potency is on record?
Answer: inactive

Question: How did the Potency turn out when `O=C(O)/C=C/c1ccc(O)c(O)c1` was run?
Answer: inactive

Question: How did the Potency turn out when `O=C(O)Cc1ccc(O)c(O)c1` was run?
Answer: inactive

Question: How did the Potency turn out when `NCCCCN=C(N)N` was run?
Answer: inactive

Question: How did the Potency turn out when `Cc1cccc(C)c1OCC(N)C(C)C` (configuration not stated) was run?
Answer: inactive

Question: For `CNc1cc(NS(=O)(=O)c2ccc(N)cc2)nc(NC)n1`, which Potency is on record?
Answer: inactive

Question: Which Potency does the source give for `C#CC(N)CCC(=O)O` (configuration not stated) here?
Answer: inactive

Question: With `CN[C@H](CC(=O)O)C(=O)O` as the compound, how does the Potency read?
Answer: inactive

Question: Which Potency does the source give for `CCCCCCCCCC[Si](C)(C)CCC(=O)NC(Cc1ccc(C)cc1)c1ccccc1` (configuration not stated) here?
Answer: inactive

Question: How did the Potency turn out when `C[C@H](O)C(=O)C1=Nc2c(nc(N)[nH]c2=O)NC1` was run?
Answer: inactive

Question: With `c1ccc(CN2CCC3(CCCc4ccccc43)CC2)cc1` as the compound, how does the Potency read?
Answer: inactive

Question: For `CC(C)NC[C@H](O)COc1cccc2ccccc12`, which Potency is on record?
Answer: inactive

Question: For `OC1(c2ccc(Cl)cc2)CCN(Cc2c[nH]c3ccccc23)CC1`, which Potency is on record?
Answer: inactive

Question: How did the Potency turn out when `NC(Cc1cccc(-c2ccccc2CP(=O)(O)O)c1)C(=O)O` (configuration not stated) was run?
Answer: inactive

Question: With `Cn1c(=O)c2[nH]c(-c3ccc(S(=O)(=O)O)cc3)nc2n(C)c1=O` as the compound, how does the Potency read?
Answer: inactive

Question: `C[C@@]1(C2CCCC2)Cc2cc(OCC(=O)O)c(Cl)c(Cl)c2C1=O` was tested. Which Potency did it give?
Answer: inactive

Question: Which Potency does the source give for `CN1CCCC1CCOC(C)(c1ccccc1)c1ccc(Cl)cc1` (configuration not stated) here?
Answer: inactive

Question: `CC(C)Cn1c(=O)n(C)c(=O)c2[nH]cnc21` was tested. Which Potency did it give?
Answer: inactive

The compounds below were run against Parathyroid hormone/parathyroid hormone-related peptide receptor (Homo sapiens) (UniProt Q03431) (assay: qHTS for PTHR1 Agonists: Optimization Screen against the NCGC LOPAC library (AID 1347079;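 also: GloSensor cAMP luminescence in HEK-293 GP2 cells expressing human PTHR1 with IBMX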)). Conditions: HEK293 GP2 PTHR1 GloSensor cAMP luminescence, 1 h; series mostly up to 57.1 µM.
Chain of Parathyroid hormone/parathyroid hormone-related peptide receptor (Homo sapiens) (Q03431 whole entry, looked up): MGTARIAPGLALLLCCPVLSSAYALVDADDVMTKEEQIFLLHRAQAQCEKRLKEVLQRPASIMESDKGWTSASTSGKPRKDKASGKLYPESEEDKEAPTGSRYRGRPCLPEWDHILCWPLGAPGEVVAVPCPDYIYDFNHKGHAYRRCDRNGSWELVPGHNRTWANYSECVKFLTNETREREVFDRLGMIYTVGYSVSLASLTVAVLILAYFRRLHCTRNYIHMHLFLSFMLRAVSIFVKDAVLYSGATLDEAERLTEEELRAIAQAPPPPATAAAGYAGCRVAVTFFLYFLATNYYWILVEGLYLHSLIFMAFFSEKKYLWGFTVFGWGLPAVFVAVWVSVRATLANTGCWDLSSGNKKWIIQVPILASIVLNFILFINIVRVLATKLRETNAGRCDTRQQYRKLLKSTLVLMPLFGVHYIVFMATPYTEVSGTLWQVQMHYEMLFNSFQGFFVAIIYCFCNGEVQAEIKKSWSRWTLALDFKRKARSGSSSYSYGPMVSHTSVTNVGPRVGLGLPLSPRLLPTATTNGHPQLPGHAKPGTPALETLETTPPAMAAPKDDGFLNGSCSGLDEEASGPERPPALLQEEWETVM
Outline: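 Signal increase flags agonism. GP2 cells, derived from HEK-293, express human PTHR1 and a GloSensor cAMP construct.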

Question: With `O=c1[nH]c(=S)[nH]c(-c2ccccc2)c1Cc1c(O)ccc2ccccc12` as the compound, how does the Potency read?
Answer: inactive

Question: How did the Potency turn out when `C=C1C[C@@]23CC[C@H]4[C@@](C)(CCC[C@@]4(C)C(=O)O)[C@@H]2CC[C@]1(O)C3` was run?
Answer: inactive

Question: `CCCn1c(=O)c2[nH]c(C3CCCC3)nc2n(CCC)c1=O` was tested. Which Potency did it give?
Answer: inactive

Question: For `O=c1cc(-c2ccccc2)[nH]c2nc(Cl)ccc12`, which Potency is on record?
Answer: inactive

Question: `O=C1NC(=O)c2cc(Nc3ccccc3)c(Nc3ccccc3)cc21` was tested. Which Potency did it give?
Answer: inactive

Question: For `NC(=O)CNCCC(c1ccccc1)c1ccccc1`, which Potency is on record?
Answer: inactive

Question: For `COc1ccccc1N1CCN(CCN(C(=O)c2ccc(F)cc2)c2ccccn2)CC1`, which Potency is on record?
Answer: inactive

Question: With `CC#CCOC(=O)c1c(C)nc2sc3c(c2c1N)CCC(O)C3` (configuration not stated) as the compound, how does the Potency read?
Answer: inactive

Question: `Nc1ccc2c3c(cccc13)C(=O)NC2=O` was tested. Which Potency did it give?
Answer: inactive

Question: Which Potency does the source give for `O=C(N[C@@H](Cc1ccccc1)C(=O)CCl)OCc1ccccc1` here?
Answer: inactive

Question: Which Potency does the source give for `O=C(O)C1=CCCN(CCON=C(c2ccccc2)c2ccccc2)C1` here?
Answer: inactive

Question: `CCCn1c(=O)c2[nH]c(-c3ccc(S(=O)(=O)O)cc3)nc2n(CCC)c1=O` was tested. Which Potency did it give?
Answer: inactive

Question: With `O=C(O)Cc1c[nH]c2ccc(O)cc12` as the compound, how does the Potency read?
Answer: inactive

Question: For `Clc1nccc2c1ccc1ccccc12`, which Potency is on record?
Answer: inactive

Question: Which Potency does the source give for `O=C(O)/C=C/c1ccc(O)c(O)c1` here?
Answer: inactive

Question: `O=C(O)Cc1ccc(O)c(O)c1` was tested. Which Potency did it give?
Answer: inactive

Question: How did the Potency turn out when `NCCCCN=C(N)N` was run?
Answer: inactive

Question: `Cc1cccc(C)c1OCC(N)C(C)C` (configuration not stated) was tested. Which Potency did it give?
Answer: inactive

Question: Which Potency does the source give for `CNc1cc(NS(=O)(=O)c2ccc(N)cc2)nc(NC)n1` here?
Answer: inactive

Question: For `C#CC(N)CCC(=O)O` (configuration not stated), which Potency is on record?
Answer: inactive

Question: `Nc1ccc(-c2nc3ccc(-c4nc5ccc(N)cc5[nH]4)cc3[nH]2)cc1` was tested. Which Potency did it give?
Answer: inactive

Question: With `CN[C@H](CC(=O)O)C(=O)O` as the compound, how does the Potency read?
Answer: inactive

Question: Which Potency does the source give for `CCCCCCCCCC[Si](C)(C)CCC(=O)NC(Cc1ccc(C)cc1)c1ccccc1` (configuration not stated) here?
Answer: inactive

Question: How did the Potency turn out when `c1ccc2c(c1)CCC[C@H]2Nc1nc2ccccc2[nH]1` was run?
Answer: inactive

Question: `C[C@H](O)C(=O)C1=Nc2c(nc(N)[nH]c2=O)NC1` was tested. Which Potency did it give?
Answer: inactive

Question: With `c1ccc(CN2CCC3(CCCc4ccccc43)CC2)cc1` as the compound, how does the Potency read?
Answer: inactive

Question: With `CC(C)NC[C@H](O)COc1cccc2ccccc12` as the compound, how does the Potency read?
Answer: inactive

Question: How did the Potency turn out when `C[C@H]1CC2C3CCC4=CC(=O)C=C[C@]4(C)[C@@]3(Cl)[C@@H](O)C[C@]2(C)[C@@]1(O)C(=O)CO` (some centres not stated) was run?
Answer: inactive

Question: `OC1(c2ccc(Cl)cc2)CCN(Cc2c[nH]c3ccccc23)CC1` was tested. Which Potency did it give?
Answer: inactive

Question: `NC(Cc1cccc(-c2ccccc2CP(=O)(O)O)c1)C(=O)O` (configuration not stated) was tested. Which Potency did it give?
Answer: inactive
